Source: PubChem
In the library only some 3.5% were active in any assay of this set; here they are far more common.
TEAD-YAP inh: TEAD-YAP interaction inhibition; HEK-TIYL cells, TEAD-Gal4/YAP UAS-luciferase luminescence; inhibition, % at 9.12 µM; actives 1.4% (n = 640,000); in the data active = inhibition above about 32%;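 also: 0% = median of test compound wells and 100% = reference inhibitor wells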
FBW7 act: human FBW7 E3 ligase activation, primary screen; Q969H0; AlphaScreen FBW7–phospho-cyclin E peptide binding, activator screen; normalized activity (activation), % at 26.1 µM; actives 0.13% (n = 650,000); AID 1259310; in the data active = normalized activity above about 1.9%;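 also: purified mutant Fbw7 with reduced substrate affinity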
Target sequence (Q969H0 whole entry, looked up): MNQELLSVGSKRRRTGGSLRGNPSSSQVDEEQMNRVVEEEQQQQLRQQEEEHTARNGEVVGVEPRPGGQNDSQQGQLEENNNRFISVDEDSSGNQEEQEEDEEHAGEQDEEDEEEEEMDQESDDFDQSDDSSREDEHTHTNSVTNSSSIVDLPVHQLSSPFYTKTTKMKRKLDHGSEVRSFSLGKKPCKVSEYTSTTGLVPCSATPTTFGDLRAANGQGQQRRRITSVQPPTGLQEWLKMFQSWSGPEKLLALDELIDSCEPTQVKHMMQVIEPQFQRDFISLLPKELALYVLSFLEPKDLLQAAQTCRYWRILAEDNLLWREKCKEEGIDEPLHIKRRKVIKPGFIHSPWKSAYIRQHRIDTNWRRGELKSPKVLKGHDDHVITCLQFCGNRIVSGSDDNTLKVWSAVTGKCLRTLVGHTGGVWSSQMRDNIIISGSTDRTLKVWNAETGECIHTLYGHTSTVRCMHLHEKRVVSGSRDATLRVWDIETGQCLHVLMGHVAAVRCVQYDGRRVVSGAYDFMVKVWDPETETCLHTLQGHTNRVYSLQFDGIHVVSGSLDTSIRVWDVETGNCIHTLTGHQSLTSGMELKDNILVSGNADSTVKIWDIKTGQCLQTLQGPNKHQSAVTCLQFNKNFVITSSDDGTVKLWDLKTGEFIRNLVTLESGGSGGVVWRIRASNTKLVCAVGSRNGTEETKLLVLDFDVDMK
GPR151 ag: human GPR151 activation. Q8TDV0. PathHunter beta-arrestin GPR151 cells, luminescence. activation, % at 11.2 µM. actives 1% (n = 650,000). AID 1508602; in the data active = activation above about 4.9%;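 also: 0% = median of compound wells and 100% = cells with positive control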
MITF inh: blocks human microphthalmia-associated transcription factor. O75030. inhibition, % at 2.6 µM. AlphaScreen MITF homodimerization, bead proximity signal. AID 1259374. actives 0.91% (n = 650,000); in the data active = inhibition above about 50%;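 also: 0% = vehicle wells with protein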
The depositor's hits bear a star.

SMILES | TEAD-YAP inh | FBW7 act | GPR151 ag | MITF inh
CC(C)(C)NS(=O)(=O)c1ccc(Cc2ccc(S(=O)(=O)NC(C)(C)C)cc2)cc1 | 37* | 0 | -1 | -4
O=C(CCOc1ccccc1)Nc1cnn(CC(=O)N2CCCC(O)C2)c1 (centres undefined) | 10 | 0 | 1 | 7
COc1ccc(C(=O)[C@@H]2[C@@H](c3cccnc3)C(C#N)(C#N)[C@H]3C=Cc4ccccc4N23)cc1 | 58* | 0 | 3 | 12
O=S(=O)(O)CCc1cc[n+](CC(O)CCl)cc1 (centres undefined) | 17 | 2.4* | -1 | 4
CC1CCN(c2nc(-c3ccc(C(C)(C)C)cc3)nc3ccccc23)CC1 | 49* | 0 | 0 | -3
CCN(CC)c1ccc(C(=O)Nc2cc(C(=O)N3CCOCC3)ccc2N2CC3CC(C2)c2cccc(=O)n2C3)cc1 (centres undefined) | 69* | 0 | 0 | -2
COc1ccc(-c2cnc3ccc(NC4CCC(O)CC4)nn23)cn1 (centres undefined) | 36* | 0 | 2 | -13
COc1cc(OC)cc(C(=O)Nc2ccc(NC(=O)c3cc(OC)cc(OC)c3)cc2)c1 | 43* | 0 | 1 | 1
Cc1ccccc1-n1c(-c2ccc(Cl)cc2Cl)n[nH]c1=S | -3 | 1.9* | 1 | 16
COc1cccc(N=C2NC(=O)/C(=C/c3ccc(OC)c(OC)c3)S2)c1 | 48* | 0 | -1 | -6
CCOc1cc(N2CCN(C(=O)c3ccc(OC)c(OC)c3)CC2)nc(C)n1 | 2 | 0 | 1 | 6
N#Cc1cnc(SCc2cc(=O)n3ccccc3n2)nc1N | -9 | 16* | 0 | 3
CC1CCN(CCCN2C(=O)C3C(C(=O)Nc4cccc(Cl)c4)C4C=CC3(O4)C2C(=O)NC2CCCC(C)C2C)CC1 (centres undefined) | 1 | 0 | 3 | -1
O=C(c1cc(COc2ccc3ncccc3c2)on1)N1CCC(O)CC1 | 3 | 0 | 0 | 7
CCCCN(CCCNC(=O)c1c(C)cc(=O)oc1C)c1ccccc1 | -23 | 0 | 2 | 15
Cc1ccc(OCCN)c(Br)c1 | -1 | 0 | 1 | 3
COc1ccc(-c2nc(C(N)=O)c3[nH]c(=O)n(-c4ccccc4OC)c3n2)cc1 | 48* | 0 | 1 | 5
Cc1cc(C(=O)COC(=O)c2cccnc2Cl)c(C)n1CC1CCCO1 (centres undefined) | 66* | 0 | -7 | 13
Cc1ccccc1CSc1nc2[nH]ncc2c(=O)[nH]1 | -7 | 0 | 0 | 5
COc1cc(OC)cc(C(=O)N/N=C(\C)CC(=O)NC2CCCCC2)c1 | 60* | 0 | 0 | -3
Nc1ccc2cc(S(=O)(=O)O)cc(O)c2c1 | -2 | -2 | -1 | 77*
COc1cc(S(=O)(=O)NCc2cccnc2)ccc1Cl | 8 | 0 | -1 | 1
COc1ccc2c(c1)N(C(=O)c1sc3ccccc3c1Cl)C(C)(C)c1ssc(=S)c1-2 | 10 | 0 | 0 | 6
CCOC(=O)c1ccc(NC(=O)CSc2nc3ccccc3c(=O)n2CC2CCC(C(=O)NCc3ccccc3)CC2)cc1 (centres undefined) | 11 | 0 | -1 | 9
N/C(=N\OC(=O)c1cccc2ccccc12)c1ccc(Cl)cc1 | -8 | 2.1* | 1 | 13
SMILES | TEAD-YAP inh | FBW7 act | GPR151 ag | MITF inh
O=C1NC(=O)N(c2cccc(Cl)c2)C(=O)/C1=C/c1ccc(I)o1 | 9 | 0 | 0 | 67*
CCOc1ccc(NC(=O)CSc2nc3n[nH]c(C)c3c(=N)n2-c2ccc(Br)cc2)cc1 | 18 | 0 | 1 | -8
O=C(Nc1cccc(O)c1)c1c(O)c2c([nH]c1=O)CCCC2 | 56* | 0 | 1 | 2
CC1CCCN(C(=O)C2CCN(Cc3cccc4ccccc34)CC2)C1 (centres undefined) | 14 | 1 | -2 | 28
COc1c(C)cc(C(=O)C2CCCN(S(=O)(=O)c3ccsc3)C2)cc1C (centres undefined) | 44* | 0 | 1 | 3
CC(=O)N1CCN(CC(=O)NC(c2ccccc2)c2ccccc2)CC1 | 0 | 6.2* | 0 | -4
CN=c1scc(-c2ccccc2F)n1/N=C/c1ccccc1 | 99* | 0 | -7 | 18
CCOc1ccccc1OCC(=O)N/N=C/c1ccc(O)cc1 | 57* | 0 | 0 | 8
CCCC1=C(C(=O)OCC)C(c2cccc([N+](=O)[O-])c2)n2ncnc2N1 (centres undefined) | 33* | 0 | -1 | 11
COc1ccc(CN2CCOc3ccc(CN4CCCC(C(N)=O)C4)cc3C2)cc1O (centres undefined) | 9 | 0 | 2 | 11
COc1cc(CN2CCCC2)c([N+](=O)[O-])cc1OC | -6 | 0 | 0 | -4
Cc1cc(NC(=O)CCCC(=O)c2ccccc2)n[nH]1 | 47* | 0 | 3 | 9
COc1ccc(/C=C2\SC(=N)N(C)C2=O)cc1OC | -8 | 0 | 0 | 9
O=C(Nc1ccc(F)cc1)c1cnc(N2CCN(c3ccccn3)CC2)c2ccccc12 | 0 | 0 | 0 | 17
COc1ccc(Cl)cc1C(=O)On1c(-c2ccc(Br)cc2)nc2ccccc2c1=O | 7 | 3.2* | 0 | 7
CCCCOc1ccc(NC(=O)C2CCN(c3cc(C)nc4ncnn34)CC2)cc1 | -3 | 0 | -1 | 17
Brc1ccc(-c2nc(N3CCCC3)c3ccccc3n2)cc1 | -3 | 0 | -1 | 0
Cc1cc(=O)c2cc([N+](=O)[O-])ccc2[nH]1 | 6 | 0 | -1 | -1
COCCCNC(=O)c1ccc(SCc2cccc(OC)c2OC)c([N+](=O)[O-])c1 | 61* | 1 | 0 | 4
Cc1nc(C)n(-c2ccc(Nc3cc(-c4nn(-c5ccc(N(C)C)cc5)cc4-c4ccccc4)ccn3)cc2)n1 | -13 | 0 | 1 | 2
O=C(N[C@H](Cc1ccccc1)c1nc(-c2ccncc2)n[nH]1)c1cc2ccccc2s1 | 2 | 1 | 0 | 17
COc1cccc(CC2(CO)CCCN(C(=O)CCn3cncn3)C2)c1 (centres undefined) | 0 | 1 | -2 | 3
CCN1CCN(C(c2cccnc2)c2ccc3cccnc3c2O)CC1 (centres undefined) | 15 | 0 | -1 | 68*
Cc1cccc(Cn2ccn(-c3cccc(Cl)c3)c(=O)c2=O)c1 | 51* | 0 | 0 | -13
Cc1ccc2nc(-c3ccc(Br)cc3)cc(C(=O)N3CCOCC3)c2c1 | -2 | 0 | -1 | -15
O=C1CC(c2ccc(Br)cc2)=NO1 | -8 | 0 | 0 | 19
CN(C)c1ccc(C(=O)Nc2cc(C(N)=O)c(Cl)cc2Cl)cc1 | -8 | 0 | -1 | -6
CCOC(=O)c1[nH]c2c([N+](=O)[O-])cc(C)cc2c1C | 10 | 0 | 0 | -7
